# Assay results taken from PubChem BioAssay.
# Several values for one entry are separate records, joined by “and”; a condition that tells them apart may be missing. Identical values can stand only once. Activity calls are given as the source filed them. Rule as the data show it, unless noted: active = inhibition above about 80%; inactive = the rest.
# Legend:
# [1] = LFS_MB_P medulloblastoma growth inhibition, cell-based, chromothripsis tumors, cisplatin or BGB combos (AID 1671449); settings: LFS_MB_P medulloblastoma cells;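 also: cells exposed for 96 hours; 0% = vehicle DMSO and 100% = killing by high DMSO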
# [2] = HDN33 neuroblastoma growth inhibition, cell-based, chromothripsis tumors, cisplatin or BGB combos (AID 1671450); settings: HDN33 neuroblastoma cells, stronger effect = higher value;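 also: cells exposed to compound for four days; 0% = vehicle DMSO and 100% = cell killing by high DMSO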
# [3] = ICB984 medulloblastoma cell growth inhibition, synergistic combos for chromothripsis tumors, cisplatin or BGB combos (AID 1671451; call rule not given here;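 also: cells exposed for 96 hours before readout; 0% = vehicle DMSO and 100% = killing by high DMSO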); settings: ICB984 medulloblastoma cells, drug combinations, stronger effect = higher value
# [4] = LFS_MB_1R medulloblastoma cell growth inhibition, synergistic combos for chromothripsis tumors, cisplatin or BGB combos (AID 1671452); settings: LFS_MB_1R medulloblastoma cells, stronger effect = higher value;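 also: cells exposed for 96 hours before readout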
# [5] = HTB85 osteosarcoma cell growth inhibition, synergistic combos for chromothripsis tumors, BGB or cisplatin IC20 combos (AID 1671453); settings: HTB85 osteosarcoma cells, drug combinations, stronger effect = higher value;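 also: cells exposed for 96 hours before readout; 0% = vehicle DMSO and 100% = high DMSO killing control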
# [6] = CRL2098 osteosarcoma cell growth inhibition, synergistic combos for chromothripsis tumors, BGB or cisplatin IC20 combos (AID 1671454); settings: CRL2098 osteosarcoma cells, drug combinations, stronger effect = higher value;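 also: cells exposed for 96 h before readout; 0% = vehicle DMSO and 100% = killing by high DMSO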
# [7] = HD-MB03 medulloblastoma cell growth inhibition, synergistic combos for chromothripsis tumors, BGB or cisplatin IC20 combos (AID 1671455; in the data active = inhibition above about 83%;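 also: 0% = vehicle DMSO and 100% = high DMSO as cytotoxic control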); settings: HD-MB03 medulloblastoma cells, stronger effect = higher value
# [8] = UWB1.289 ovarian carcinoma cell growth inhibition, synergistic combos for chromothripsis tumors, BGB or cisplatin combos (AID 1671456); settings: UWB1.289 ovarian carcinoma cells, stronger effect = higher value;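 also: cells exposed to compound for four days; 0% = vehicle DMSO and 100% = killing by high DMSO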
# [9] = LFS_MB_2R medulloblastoma cell growth inhibition, synergistic combos for chromothripsis tumors, cisplatin combos (AID 1671457); settings: LFS_MB_2R medulloblastoma cells, stronger effect = higher value;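 also: cells exposed to compound for four days before readout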
# [10] = MDA-MB-436 breast carcinoma cell growth inhibition, synergistic combos for chromothripsis tumors, BGB or cisplatin combos (AID 1671458; call rule not given here;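 also: cells exposed for 96 hours; 0% = vehicle DMSO and 100% = killing by high DMSO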); settings: MDA-MB-436 breast carcinoma growth inhibition, drug combinations, stronger effect = higher value
# [11] = UWB1.289_BRCA1 ovarian cancer growth, cell-based, BGB or cisplatin combinations (AID 1671459); settings: UWB1.289 BRCA1 ovarian carcinoma, drug combinations, stronger effect = higher value
# [12] = human astrocyte viability loss, single and combined drugs, cytotoxicity control for chromothriptic childhood tumor combination screen, cell-based, BGB or cisplatin IC20 combos (AID 1671460); settings: Human astrocytes, drug combinations, stronger effect = higher value;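 also: cells exposed to compounds for 96 hours before viability readout; 0% = vehicle and 100% = killing control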
# [13] = growth inhibition of BT084 medulloblastoma cells, cell-based, ICGC_MB145, cisplatin and BGB IC40 combos (AID 1671461); settings: drug combinations, stronger effect = higher value;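 also: cells exposed to drugs for 96 hours; 0% = vehicle DMSO and 100% = high DMSO full killing control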
# [14] = growth inhibition of RCMB18 medulloblastoma cells, cell-based, cisplatin and BGB IC40 combos (AID 1671462); settings: stronger effect = higher value;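 also: cells exposed to compound for four days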
# [15] = growth inhibition of CRL1545 osteosarcoma cells, cell-based, cisplatin and BGB IC20 combos (AID 1671464); settings: stronger effect = higher value;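 also: cells exposed to compound for 96 hours before readout; 0% = vehicle DMSO and 100% = high DMSO killing control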
# [16] = at 0.5 µM, stronger effect = higher value
# [17] = measured here: combination with BGB IC20, at 0.005 µM
# [18] = measured here: combination with BGB IC40, at 0.005 µM
# [19] = measured here: combination with BGB IC40, at 0.05 µM
# [20] = measured here: combination with cisplatin, at 0.5 µM, stronger effect = higher value
# [21] = measured here: combination with cisplatin, at 5 µM, stronger effect = higher value
# [22] = measured here: with BGB IC20 combination, at 0.5 µM
# [23] = measured here: with cisplatin IC20 combination, at 0.5 µM
# [24] = measured here: 5 uM single agent, at 5 µM
# [25] = measured here: combination with cisplatin, at 0.5 µM
# [26] = measured here: combination with cisplatin, at 5 µM
# [27] = measured here: with BGB IC20, at 0.5 µM
# [28] = measured here: with BGB IC20, at 5 µM
# [29] = measured here: with cisplatin IC20, at 0.5 µM
# [30] = measured here: with cisplatin IC20, at 5 µM
# [31] = measured here: combination with BGB at IC20, at 0.5 µM
# [32] = measured here: combination with cisplatin at IC20, at 0.5 µM
# [33] = measured here: combo with BGB at IC20, at 0.5 µM
# [34] = measured here: combo with cisplatin at IC20, at 0.5 µM
# [35] = measured here: inhibition with BGB combination, at 0.05 µM
# [36] = measured here: inhibition with cisplatin combination, at 0.05 µM
# [37] = measured here: BGB combination, at 0.5 µM
# [38] = measured here: BGB combination, at 5 µM
# [39] = measured here: cisplatin combination, at 0.5 µM
# [40] = measured here: cisplatin combination, at 5 µM
# [41] = BGB combination, concentration series, at 5 µM
# [42] = cisplatin combination, concentration series, at 5 µM
# [43] = measured here: combo with BGB IC20, at 0.5 µM
# [44] = measured here: combo with cisplatin IC20, at 0.5 µM
# [45] = cisplatin combination, at 0.5 µM
# [46] = measured here: BGB IC40 combination 0.05 uM, at 0.05 µM
smiles,measurement,setting,value
CN(C)C(=S)NN=C(c1ccccn1)c1ccccn1,inhibition,[1]; [16],9.49% (inactive)
same,inhibition,[1]; [17],65.9%
same,inhibition,[1]; [18],60.3%
same,inhibition,[1]; [19],73.6%
same,inhibition,[1]; [20],14.7%
same,inhibition,[1]; [21],65.2%
same,inhibition,"[2]; BGB combo, at 5 µM",93.5%
same,inhibition,[2]; at 0.5 µM,96.3% (active)
same,inhibition,"[2]; cisplatin combo, at 5 µM",96.8%
same,inhibition,[2]; [22],96.5%
same,inhibition,[2]; [23],96.3%
same,inhibition,"[2]; single agent, at 5 µM",95.4%
same,inhibition,"[3]; BGB IC20 combo, at 0.005 µM",49.9%
same,inhibition,"[3]; BGB IC40 combo, at 0.005 µM",48.2%
same,inhibition,"[3]; BGB IC40 combo, at 0.05 µM",88.6%
same,inhibition,[3]; at 0.5 µM,-3.29% (inactive)
same,inhibition,"[3]; cisplatin combo, at 0.05 µM",88.1%
same,inhibition,"[3]; cisplatin combo, at 0.5 µM",-11.8%
same,inhibition,"[3]; cisplatin combo, at 5 µM",27.2%
same,inhibition,[3]; [24],32%
same,inhibition,[4]; at 0.5 µM,82.5% (active)
same,inhibition,[4]; [19],62.2%
same,inhibition,[4]; [25],96.8%
same,inhibition,[4]; [26],91.5%
same,inhibition,[5]; at 0.5 µM,89.9% (active)
same,inhibition,[5]; [27],85.2%
same,inhibition,[5]; [28],92.5%
same,inhibition,[5]; [29],91%
same,inhibition,[5]; [30],88.7%
same,inhibition,"[5]; single agent, at 5 µM",90.5%
same,inhibition,[6]; at 0.5 µM,98% (active)
same,inhibition,[6]; [31],97.8%
same,inhibition,[6]; [32],98.6%
same,inhibition,[7]; at 0.5 µM,86.8% (active)
same,inhibition,[7]; [33],70.3%
same,inhibition,[7]; [34],93.8%
same,inhibition,[8]; at 0.5 µM,88% (active)
same,inhibition,[8]; [35],90.6%
same,inhibition,[8]; [36],92.1%
same,inhibition,[9]; at 0.5 µM,61.3% (inactive)
same,inhibition,[9]; [25],70.1%
same,inhibition,[9]; [26],64.5%
same,inhibition,[10]; at 0.5 µM,81.2% (active)
same,inhibition,[10]; [37],73.4%
same,inhibition,[10]; [38],86%
same,inhibition,[10]; [39],85.1%
same,inhibition,[10]; [40],93.7%
same,inhibition,[11]; [41],121%
same,inhibition,[11]; at 0.5 µM,87% (active)
same,inhibition,[11]; [42],127%
same,inhibition,[12]; at 0.5 µM,77.8% (inactive)
same,inhibition,[12]; [43],77.7%
same,inhibition,[12]; [44],72.8%
same,inhibition,[13]; at 0.5 µM,72.7% (inactive)
same,inhibition,[13]; [45],77.7%
same,inhibition,"[13]; cisplatin combination, at 5 µM",74%
same,inhibition,[13]; [46],80.3%
same,inhibition,"[13]; single agent, at 5 µM",83.9%
same,inhibition,[14]; at 0.5 µM,82.2% (active)
same,inhibition,"[14]; cisplatin combo, at 5 µM",90.5%
same,inhibition,"[14]; measured here: BGB IC40 combination, at 0.05 µM",80.1%
same,inhibition,[14]; [25],86%
same,inhibition,"[14]; single agent, at 5 µM",94.3%
same,inhibition,[15]; at 0.5 µM,96.9% (active)
same,inhibition,[15]; [22],97.1%
same,inhibition,[15]; [23],96.8%
same,inhibition,"[15]; single agent, at 0.05 µM",88.4%
same,inhibition,"[15]; single agent, at 5 µM",89.2%
CCC1(O)C(=O)OCc2c1cc1n(c2=O)Cc2cc3c(CN(C)C)c(O)ccc3nc2-1 (stereo not drawn),inhibition,[1]; [16],-7.42% (inactive) and 3.72% (inactive) and -2.55% (inactive)
same,inhibition,[1]; [17],-2.96% and 0.821% and -23.7%
same,inhibition,[1]; [18],-28.9% and -14.4% and -12.5%
same,inhibition,[1]; [19],-8.3% and -3.25% and -7.46%
same,inhibition,[1]; [20],36.9% and 49.4% and -21.3%
same,inhibition,[1]; [21],93.3% and 91.7% and 75.9%
same,inhibition,"[2]; BGB combo, at 5 µM",96.4% and 97.1% and 98.1%
same,inhibition,[2]; at 0.5 µM,83.1% (active) and 85.8% (active) and 82.9% (active)
same,inhibition,"[2]; cisplatin combo, at 5 µM",97.1% and 98% and 96.8%
same,inhibition,[2]; [22],87% and 85.5% and 88%
same,inhibition,[2]; [23],75.5% and 82.8% and 74.8%
same,inhibition,"[2]; single agent, at 5 µM",95.8% and 96% and 97%
same,inhibition,"[3]; BGB IC20 combo, at 0.005 µM",1.19% and -8.91% and -7.41%
same,inhibition,"[3]; BGB IC40 combo, at 0.005 µM",-10.3% and 15% and 31.5%
same,inhibition,"[3]; BGB IC40 combo, at 0.05 µM",86.5% and 95.6% and 93.6%
same,inhibition,[3]; at 0.5 µM,-27.8% (inactive) and -43.8% (inactive) and -21.6% (inactive)
same,inhibition,"[3]; cisplatin combo, at 0.05 µM",86% and 95.5% and 93.6%
same,inhibition,"[3]; cisplatin combo, at 0.5 µM",-32.3% and -49.7% and -34.5%
same,inhibition,"[3]; cisplatin combo, at 5 µM",-21.2% and -33.4% and -10.9%
same,inhibition,[3]; [24],-12.3% and -23.2% and -4.56%
same,inhibition,[4]; at 0.5 µM,47.7% (inactive) and 43.3% (inactive) and 58.9% (inactive)
same,inhibition,[4]; [19],10.2% and -20.8% and 4.16%
same,inhibition,[4]; [25],82.2% and 88% and 73.7%
same,inhibition,[4]; [26],88.7% and 77.4% and 94.2%
same,inhibition,[5]; at 0.5 µM,96.9% (active) and 98% (active) and 97.5% (active)
same,inhibition,[5]; [27],96.8% and 97.1%
same,inhibition,[5]; [28],97.9% and 97.6% and 98.3%
same,inhibition,[5]; [29],95.9% and 98.1% and 97.3%
same,inhibition,[5]; [30],99.6% and 99.8%
same,inhibition,"[5]; single agent, at 5 µM",99.8%
same,inhibition,[6]; at 0.5 µM,65.1% (inactive) and 60.8% (inactive) and 61.1% (inactive)
same,inhibition,[6]; [31],71% and 76.8% and 68.6%
same,inhibition,[6]; [32],64.4% and 48.3%
same,inhibition,[7]; at 0.5 µM,98% (active) and 98.7% (active) and 97.9% (active)
same,inhibition,[7]; [33],98% and 98.7% and 98.4%
same,inhibition,[7]; [34],97.6% and 98.6% and 97.2%
same,inhibition,[8]; at 0.5 µM,77% (inactive) and 79.8% (inactive) and 77.4% (inactive)
same,inhibition,[8]; [35],19.5% and 12.5% and 11.3%
same,inhibition,[8]; [36],13.4% and 13.9% and 19.4%
same,inhibition,[9]; at 0.5 µM,-1.34% (inactive) and 9.72% (inactive) and -3.02% (inactive)
same,inhibition,[9]; [25],29.4% and 18.3% and 22.7%
same,inhibition,[9]; [26],72.5% and 69.7% and 68.5%
same,inhibition,[10]; at 0.5 µM,69.2% (inactive) and 68.2% (inactive) and 67.8% (inactive)
same,inhibition,[10]; [37],61.3% and 61.9% and 60.6%
same,inhibition,[10]; [38],65.7% and 71.1% and 67.8%
same,inhibition,[10]; [39],72.6% and 68.5% and 65.5%
same,inhibition,[10]; [40],82% and 77.6% and 79.6%
same,inhibition,[11]; [41],103% and 101% and 96.7%
same,inhibition,[11]; at 0.5 µM,82.6% (active) and 85.9% (active) and 82.4% (active)
same,inhibition,[11]; [42],113% and 107% and 110%
same,inhibition,[12]; at 0.5 µM,64.5% (inactive) and 68.3% (inactive) and 55.5% (inactive)
same,inhibition,[12]; [43],69.2% and 71.9% and 60.5%
same,inhibition,[12]; [44],49.5% and 56.1% and 33.1%
same,inhibition,[13]; at 0.5 µM,1.98% (inactive) and 4.12% (inactive) and -13.3% (inactive)
same,inhibition,[13]; [45],37.8% and 38.2% and 36.1%
same,inhibition,"[13]; cisplatin combination, at 5 µM",37.9% and 28.6% and 20.5%
same,inhibition,[13]; [46],-16.5% and -30.7% and -23.7%
same,inhibition,"[13]; single agent, at 5 µM",-16% and -5.69% and -15.3%
same,inhibition,[14]; at 0.5 µM,11.7% (inactive) and 6.99% (inactive) and 15.6% (inactive)
same,inhibition,"[14]; cisplatin combo, at 5 µM",82.3% and 73.1% and 75.9%
